In PubChem BioAssay AID645 (SRMLSC, 2007):
In all, about 65,000 compounds went through this assay and about 450 (0.69%) were called active. For the sample, actives were picked, then their nearest neighbours and some compounds at random. Unmarked numbers belong to inactive results.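 Rule for the calls: active = HER2 level under 5% of the carrier-only control; inconclusive = no clear call, values can overlap the other calls; inactive = the rest.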

Each compound was assayed against Receptor tyrosine-protein kinase erbB-2 (Homo sapiens) (UniProt P04626) (assay: reducers of endogenous HER2 protein levels – SKBR-3 cells, AlphaScreen, 66K library, primary screen (AID 645;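 note: 100% = DMSO carrier and 0% = 500 nM PU-H71 HSP90 inhibitor; lower value means stronger loss of Her2 protein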)). Conditions: SKBR-3 HER2 protein level, 18-24 h, at 10 µM, active compounds read low.
Sequence of Receptor tyrosine-protein kinase erbB-2 (Homo sapiens) (P04626 whole entry, looked up): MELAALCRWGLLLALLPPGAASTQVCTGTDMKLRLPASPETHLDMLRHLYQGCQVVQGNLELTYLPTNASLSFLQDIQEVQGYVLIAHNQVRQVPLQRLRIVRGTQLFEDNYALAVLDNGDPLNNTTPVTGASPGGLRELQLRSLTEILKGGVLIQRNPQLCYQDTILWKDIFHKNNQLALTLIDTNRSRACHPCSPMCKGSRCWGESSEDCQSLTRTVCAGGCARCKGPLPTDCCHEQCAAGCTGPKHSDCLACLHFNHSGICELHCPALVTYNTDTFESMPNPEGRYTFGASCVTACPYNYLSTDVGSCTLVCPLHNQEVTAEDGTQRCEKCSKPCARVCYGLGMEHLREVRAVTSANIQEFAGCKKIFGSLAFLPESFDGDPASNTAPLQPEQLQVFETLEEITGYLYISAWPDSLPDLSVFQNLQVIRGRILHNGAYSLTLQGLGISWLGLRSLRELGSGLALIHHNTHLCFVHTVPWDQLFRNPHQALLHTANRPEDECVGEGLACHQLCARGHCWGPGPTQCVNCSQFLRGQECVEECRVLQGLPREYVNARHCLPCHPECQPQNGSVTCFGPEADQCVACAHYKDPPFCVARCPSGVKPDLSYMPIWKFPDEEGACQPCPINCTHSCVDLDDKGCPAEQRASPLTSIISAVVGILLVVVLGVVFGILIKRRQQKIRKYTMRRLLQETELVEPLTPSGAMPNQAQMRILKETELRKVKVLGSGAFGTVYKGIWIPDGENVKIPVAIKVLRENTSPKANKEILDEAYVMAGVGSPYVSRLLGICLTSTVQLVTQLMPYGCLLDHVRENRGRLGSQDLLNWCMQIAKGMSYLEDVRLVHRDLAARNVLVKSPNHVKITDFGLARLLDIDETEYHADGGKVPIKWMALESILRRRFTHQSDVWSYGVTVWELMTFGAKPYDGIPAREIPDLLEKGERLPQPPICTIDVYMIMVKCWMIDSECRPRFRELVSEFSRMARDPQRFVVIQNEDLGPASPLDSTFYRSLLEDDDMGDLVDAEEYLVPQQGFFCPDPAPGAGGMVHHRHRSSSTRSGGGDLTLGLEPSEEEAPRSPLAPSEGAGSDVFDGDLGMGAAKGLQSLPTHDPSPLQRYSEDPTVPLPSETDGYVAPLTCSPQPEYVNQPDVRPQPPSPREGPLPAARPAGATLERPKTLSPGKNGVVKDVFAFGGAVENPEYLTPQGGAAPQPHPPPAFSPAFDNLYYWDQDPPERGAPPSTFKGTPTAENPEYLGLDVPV
In the case of c1ccc2cc3[nH]c(CN4CCCCC4)nc3cc2c1, the HER2 level % of control is reported as 96.1%.
Compound O=c1ccn(Cc2ccccc2Cl)cc1 has an HER2 level % of control of 93.6%.
In the case of COC(=O)[C@H](Cc1ccccc1)NC(=O)N1CC(C)OC(C)C1 (stereo not given in full), the HER2 level % of control is reported as 108%.
Compound CS(=O)(=O)c1ccc2nc(NC(=O)C3CCCCC3)sc2c1 has an HER2 level % of control of 45.1%.
Compound CCOc1ccccc1N=C1NC(=O)CS1 has an HER2 level % of control of 88.8%.
Cn1c2c(c(=O)n(C)c1=O)C1c3ccccc3OCC1C(C)(C)O2 (stereo not given) showed an HER2 level % of control of 99.2%.
For O=c1[nH]c(-c2ccccc2)c(-c2ccccc2)[nH]1, the HER2 level % of control was 88.4%.
O=C(NC(=O)c1ccc(Cl)c(Cl)c1)OC1CCS(=O)(=O)C1 (stereo not given) was tested, and the HER2 level % of control was 106%.
O=C(CN1C(=O)CCC1=O)Nc1ccc(S(=O)(=O)N2CCOCC2)cc1 gave an HER2 level % of control of 103%.
CCc1c(O)nc(SCC(=O)N2CCCCC2)n(-c2ccccc2C)c1=O was tested, and the HER2 level % of control was 114%.
In the case of Cc1nc2nc3c(cn2n1)C(=O)CC(c1ccccc1)C3 (stereo not given), the HER2 level % of control is reported as 122%.
CCS(=O)(=O)NCCc1ccc(OC)c(OC)c1 was tested, and the HER2 level % of control was 90.2%.
Compound CCCCNC(=O)c1c[nH]c2ccc(S(=O)(=O)Nc3ccc(OCC)cc3)cc2c1=O has an HER2 level % of control of 54.9%.
For CCc1cc2c(=O)c(-c3ccon3)c(N)oc2cc1OC, the HER2 level % of control was 49.1%.
For COc1ccc(C2C(C#N)=C(N)Oc3n[nH]c(C)c32)cc1CN1CCN(c2ccc(F)cc2)CC1 (stereo not given), the HER2 level % of control was 117%.
In the case of COC(=O)CN(c1nc(C)c(Cl)c(OC)n1)S(=O)(=O)c1ccc(C)cc1, the HER2 level % of control is reported as 103%.
For CC(C)Cn1c(N)c(C(=O)NCc2cccs2)c2nc3ccccc3nc21, the HER2 level % of control was -24.2% (active).
With COc1ccc(CC(=O)Nc2ccc(-c3nnc(-c4ccccc4)o3)cc2)cc1 the HER2 level % of control was 87.4%.
Cc1nc2sc(C(c3ccco3)N3CCOCC3)c(O)n2n1 (stereo not given) showed an HER2 level % of control of 51%.
In the case of Cn1c(=O)c2cn(-c3cccc4ccccc34)cc2n(C)c1=O, the HER2 level % of control is reported as 94.5%.
COCCNCCOCCOc1cccc(OC)c1 showed an HER2 level % of control of 102%.
Cc1nc2ccc(S(=O)(=O)NC(C(=O)N3CCCCCC3)C(C)C)cc2s1 (stereo not given) gave an HER2 level % of control of 82.8%.
Brc1cnc(N2CCCC2)nc1N1CCCCC1 showed an HER2 level % of control of 69.2%.
In the case of CCOC(=O)N1CCN(C(=O)CN(c2ccc(C)c(C)c2)S(=O)(=O)c2ccccc2)CC1, the HER2 level % of control is reported as 224%.
COc1ccc(-c2c(C)nn3c(N4CCC(C(=O)N5CCCCC5)CC4)cc(C)nc23)cc1OC was tested, and the HER2 level % of control was 83.2%.
In the case of CCCCN(C)Cc1c(C)[nH]c2ccc(Cl)cc2c1=O, the HER2 level % of control is reported as 88%.
For CCN(CC)CCNC(=O)Cn1cnc2sc(C)c(S(=O)(=O)N3CCOCC3)c2c1=O, the HER2 level % of control was 103%.
Cc1ccc(N2CCN(S(=O)(=O)N(C)C)CC2)cc1Cl was tested, and the HER2 level % of control was 105%.
CCC1(C)N(O)C(C)(C)C(c2ccc(OC)cc2)=[N+]1[O-] (stereo not given) was tested, and the HER2 level % of control was 90.2%.
For CCc1nc2ccccc2n(CCOCCOCCn2c(=O)c(CC)nc3ccccc32)c1=O, the HER2 level % of control was 91.8%.
Work on OC1CN=C2Sc3ccccc3N2C1 (stereo not given) yielded an HER2 level % of control of 119%.
c1cc(-n2cnnn2)ccc1NC1=NCCC1 showed an HER2 level % of control of 92.1%.
With CC1(C)CC(=O)NC=C(c2ccccc2)C1 the HER2 level % of control was -32.3% (active).
Compound Brc1ccc(OCCn2ccnc2)cc1 has an HER2 level % of control of 109%.
For COc1ccc(-c2nnc(SC(=O)N3c4ccccc4Sc4ccccc43)o2)cc1, the HER2 level % of control was -15.7% (active).
CCC(c1nnnn1Cc1ccco1)N(CCc1ccccc1)Cc1cc2ccc(OC)cc2[nH]c1=O (stereo not given) gave an HER2 level % of control of 76.1%.
In the case of COc1ccccc1N1CCN(Cc2nnnn2CCc2ccccc2)CC1, the HER2 level % of control is reported as 102%.
CC(C)(C)n1nnnc1C(c1ccc2ncccc2c1)N1CCSCC1 (stereo not given) gave an HER2 level % of control of 92.2%.
CC(C)Cc1nc(N2CCOCC2)c(C#N)c2c1CCC2 showed an HER2 level % of control of 106%.
Cc1ccc2c(CSc3nncs3)cc(=O)oc2c1 was tested, and the HER2 level % of control was 149%.
In the case of O=C(NCCCN1CCN(C2CCCCC2)CC1)Nc1ccccc1C(F)(F)F, the HER2 level % of control is reported as 82.5%.
In the case of CCN(CC(=O)NCc1cccs1)c1nnnn1-c1ccccc1, the HER2 level % of control is reported as -25.9% (active).
For CCN1C(=O)/C(=C2\SC(N3CCCCC3)=NC2=O)c2ccccc21, the HER2 level % of control was 121%.
Compound CC1CC(c2ccccc2)n2nc(NC(=O)c3cccs3)nc2N1 (stereo not given) has an HER2 level % of control of 89%.
For CCOC(=O)Cc1c(C)nc2c(C#N)c(C)nn2c1C, the HER2 level % of control was 92.6%.
Work on Cc1cc(C)c2c(c1)c(C)cc1nnc(SCC(=O)NCc3ccco3)n12 yielded an HER2 level % of control of 104%.
With Cc1cc(C(=O)Nc2c(C)n(C)n(-c3ccccc3)c2=O)cs1 the HER2 level % of control was 91.6%.
Compound N#CC(C(N)=O)=C1CCC2(CC1)OCCCCO2 has an HER2 level % of control of 93.5%.
With C=CCn1c(N)c(S(=O)(=O)c2cccs2)c2nc3ccccc3nc21 the HER2 level % of control was 86.9%.
COc1cccc(NC(=O)C(C)Oc2ccccc2)c1 (stereo not given) gave an HER2 level % of control of 87.6%.
With Clc1cccc(Cl)c1Cn1nnc(-c2cccs2)n1 the HER2 level % of control was 89.2%.
Compound CCn1nc(C(=O)OCC(=O)N2c3ccccc3CC2C)c2ccccc2c1=O (stereo not given) has an HER2 level % of control of 106%.
Compound COc1ccc(OCC(=O)OCCN(C)C)cc1 has an HER2 level % of control of 117%.
In the case of CCn1ncc(Br)c1C(=O)Nc1cc(C)ccc1F, the HER2 level % of control is reported as 75.8%.
Compound O=C(C1CCN(S(=O)(=O)c2cccs2)CC1)N1CCCCCC1 has an HER2 level % of control of 100%.
With COCCOC(=O)C1=C(C)NC(=O)NC1c1ccc(Cl)cc1 (stereo not given) the HER2 level % of control was 95.6%.
In the case of CCCC(NS(=O)(=O)c1ccc(OC)cc1)C(=O)O (stereo not given), the HER2 level % of control is reported as 96.9%.
Cn1c(=O)c2c(nc(N3CCCCCC3)n2CC(O)COc2ccc(Cl)cc2)n(C)c1=O (stereo not given) gave an HER2 level % of control of 89%.
COc1ccccc1C(=O)N1CCNC(=O)C1CC(=O)Nc1ccc(Cl)cc1 (stereo not given) was tested, and the HER2 level % of control was 67.3%.
Work on CCOc1ccc(NCCC(=O)c2ccc3c(c2)OCO3)cc1 yielded an HER2 level % of control of 95.7%.
Compound CCCn1c(SCC(=O)c2ccc3c(c2)OCCO3)nnc1C(C)C has an HER2 level % of control of 116%.
Compound Cc1nnc(NC2=NCCCCC2)o1 has an HER2 level % of control of 106%.
O=C(Nc1cccc(Cl)c1)OCc1ccccn1 gave an HER2 level % of control of 91.3%.
COc1ccccc1NC(=O)C1=C(C)NC2=C(C(=O)CCC2)C1c1ccc(C)o1 (stereo not given) gave an HER2 level % of control of 90.6%.
With CCCCN(CC)CCCNC(=O)CS(=O)(=O)Cc1nc(-c2cccc(OC)c2)oc1C the HER2 level % of control was 80.5%.
Cc1ccc(S(=O)(=O)N2CCC(C(=O)N[C@@H](C)C(=O)NCc3ccccc3)CC2)cc1 showed an HER2 level % of control of 102%.
C=C(C)COc1ccc(-c2n[nH]c(C)c2-c2ccccc2)c(O)c1 showed an HER2 level % of control of 68.6%.
For c1ccc2cc(OCCN3CCCC3)ccc2c1, the HER2 level % of control was -25.1% (active).
Work on CCOc1ccc(OCc2ccc(C(=O)Nc3cccc(C)n3)o2)cc1 yielded an HER2 level % of control of 68.1%.
For O=C1CCc2cc(S(=O)(=O)N3CCC(C(=O)NCc4ccccc4Cl)CC3)ccc2N1, the HER2 level % of control was 90.7%.
In the case of CCCC(C)n1[nH]c(=O)c2c(C)cc(C)nc21 (stereo not given), the HER2 level % of control is reported as 90.1%.
Compound CSc1cccc(NC(=O)CSc2ccccc2)c1 has an HER2 level % of control of 95.7%.
In the case of Cc1sc2c(c1C)c(=O)n(-c1ccccc1)c1nncn21, the HER2 level % of control is reported as 86.7%.
COc1ccccc1N1CCN(C(=O)CN(Cc2ccc(Cl)cc2)S(C)(=O)=O)CC1 was tested, and the HER2 level % of control was 68.2%.
Nc1cc(=O)nc(SCc2ccccc2)n1Cc1ccco1 was tested, and the HER2 level % of control was 77%.
For Fc1ccc2nc(-c3ccccc3)nc(SCc3nnc(-c4ccccc4)o3)c2c1, the HER2 level % of control was 67.9%.
Work on Cc1nnc(SCC(=O)NCc2cccs2)[nH]c1=O yielded an HER2 level % of control of 87.7%.
Work on CCOC(=O)C1CCCN(C(=O)CN(c2ccc(OC)cc2)S(=O)(=O)c2c(C)noc2C)C1 (stereo not given) yielded an HER2 level % of control of 95.7%.
With O=C(C(NS(=O)(=O)c1cccc2nsnc12)c1ccccc1)N1CCN(c2ccccn2)CC1 (stereo not given) the HER2 level % of control was 70.8%.
O=C(O)CN(Cc1ccco1)S(=O)(=O)c1ccccc1 gave an HER2 level % of control of 110%.
For CN(C)CCNC(=O)C(C(=O)c1ccccc1)n1ccccc1=O (stereo not given), the HER2 level % of control was 99.7%.
Work on O=C(NCc1ccco1)C1CCCN(S(=O)(=O)c2cnc[nH]2)C1 (stereo not given) yielded an HER2 level % of control of 105%.
Compound Cc1cc(C)c(C(=O)CN2C(=O)CCC2=O)cc1C has an HER2 level % of control of 93.5%.
C/C(=C\C(=O)c1ccccc1)Nc1cccc(O)c1 showed an HER2 level % of control of 58.9%.
Compound COc1ccc(CN2CN(C(C)C)CSC2=S)cc1 has an HER2 level % of control of 10.7%.
In the case of Cc1cc(OCCN2CCCC2)ccc1C(C)C, the HER2 level % of control is reported as 63%.
OCCNCCCCOc1ccccc1F gave an HER2 level % of control of 116%.
CC(C)(C)NC(=O)Cn1nnc(-c2ccccc2Cl)n1 showed an HER2 level % of control of 75.9%.
Cc1nc(C)c2c(c1C(F)(F)F)-c1ccccc1C2(F)F was tested, and the HER2 level % of control was 78.7%.
Nc1nonc1-c1noc(-c2ccc(Br)o2)n1 was tested, and the HER2 level % of control was 79.9%.
For CCCCc1nccn1CCn1ccnc1CCCC, the HER2 level % of control was 106%.
In the case of COC(=O)c1ccc(NC(=O)C(C)N2C(=O)c3ccccc3C2=O)cc1 (stereo not given), the HER2 level % of control is reported as -18.9% (active).
For C=C(C)COc1ccc(-c2n[nH]c(C)c2-c2ccccc2OC)c(O)c1, the HER2 level % of control was -9.89% (active).
In the case of Cc1c(CN2CCC(C)CC2)c(=O)n(-c2ccccc2)n1C, the HER2 level % of control is reported as 107%.
Work on N#CCCn1cnc2ccccc21 yielded an HER2 level % of control of 106%.
In the case of Cc1ccc(S(=O)(=O)N2CCC(C(=O)N[C@@H](C)C(=O)NCCc3ccccc3)CC2)cc1, the HER2 level % of control is reported as -21.9% (active).
CCOC(=O)c1sc2nc(CSCC(=O)OCc3ccc(C(=O)OC)o3)[nH]c(=O)c2c1C gave an HER2 level % of control of 60.2%.
For O=C(NCc1cccs1)c1ccc2c(c1)ncn2C1CCCC1, the HER2 level % of control was 121%.
Compound O=C1c2oc3ccccc3c(=O)c2C(c2cccc(O)c2)N1c1ccccn1 (stereo not given) has an HER2 level % of control of 95%.
In the case of CN(C)c1nc2n(c(=O)n1)CCO2, the HER2 level % of control is reported as 93.2%.
